From PubChem BioAssay
Calls of active or inactive are those of the source. Unless noted, no rule for the calls is given here.

Columns and labels:
[1] = compounds binding Alexa647 anti-His antibody – biochemical, small-molecule microarray, 635 nm fluorescence, artefact control for SMM control protein annotation, primary screen (AID 1128); conditions: higher = more signal;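 also: score merges feature fluorescence with signal-to-noise for each printed compound spot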
[2] = system: Human papillomavirus type 1a E7 protein (residues 1-88); test: HPV1a E7 small-molecule binders, primary screen, biochemical, small-molecule microarray, residues 1-88, 635 nm (AID 1129); conditions: small-molecule microarray binding, fluorescence 635 nm; higher = more signal
[3] = biological target: Focal adhesion kinase 1 (Homo sapiens) (UniProt Q05397); test: PTK2 protein binding on printed compound slides – biochemical, small-molecule microarray, 635/667 nm fluorescence, BSA, DTT, primary screen (AID 1130); conditions: 635 nm fluorescence, higher = more signal;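 also: composite of spot emission at 667 nm and signal to noise over triplicate slides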
Focal adhesion kinase 1 (Homo sapiens), sequence (Q05397 whole entry, looked up): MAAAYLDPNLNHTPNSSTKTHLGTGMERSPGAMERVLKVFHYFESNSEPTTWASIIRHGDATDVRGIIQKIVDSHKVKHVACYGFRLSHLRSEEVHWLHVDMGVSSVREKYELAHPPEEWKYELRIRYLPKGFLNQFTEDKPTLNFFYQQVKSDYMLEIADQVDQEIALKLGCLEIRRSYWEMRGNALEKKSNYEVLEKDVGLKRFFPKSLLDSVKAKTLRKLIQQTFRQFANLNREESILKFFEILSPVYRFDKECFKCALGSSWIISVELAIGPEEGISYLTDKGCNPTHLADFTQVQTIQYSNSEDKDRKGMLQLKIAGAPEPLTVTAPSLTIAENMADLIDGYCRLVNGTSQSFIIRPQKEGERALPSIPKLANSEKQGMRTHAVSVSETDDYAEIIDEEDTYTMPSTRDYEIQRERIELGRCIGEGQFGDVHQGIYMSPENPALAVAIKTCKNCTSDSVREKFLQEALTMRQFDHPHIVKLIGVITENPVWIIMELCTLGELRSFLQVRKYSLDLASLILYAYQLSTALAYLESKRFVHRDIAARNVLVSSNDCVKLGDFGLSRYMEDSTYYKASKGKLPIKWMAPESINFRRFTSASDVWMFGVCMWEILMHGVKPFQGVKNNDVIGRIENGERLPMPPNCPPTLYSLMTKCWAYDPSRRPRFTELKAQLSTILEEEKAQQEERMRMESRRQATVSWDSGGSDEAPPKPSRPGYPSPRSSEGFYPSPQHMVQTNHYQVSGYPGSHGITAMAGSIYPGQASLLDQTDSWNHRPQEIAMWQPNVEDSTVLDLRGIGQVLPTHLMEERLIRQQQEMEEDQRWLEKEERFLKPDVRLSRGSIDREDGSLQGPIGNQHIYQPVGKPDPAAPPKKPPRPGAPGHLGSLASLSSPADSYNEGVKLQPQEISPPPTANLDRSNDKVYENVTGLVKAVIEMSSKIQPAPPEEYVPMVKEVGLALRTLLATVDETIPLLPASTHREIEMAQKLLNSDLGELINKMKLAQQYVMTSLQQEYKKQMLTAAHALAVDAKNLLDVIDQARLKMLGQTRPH

[4] = system: Fibrinogen (Alexa647-labelled); test: Alexa647-fibrinogen binding to printed small molecules – biochemical, small-molecule microarray, 635/667 nm fluorescence, artefact control for SMM control-protein annotation, profiling panel (AID 1131); conditions: fibrinogen-A647 binding fluorescence, higher = more signal;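 also: z-score merges 667 nm fluorescence with per-spot signal-to-noise over triplicate slides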
[5] = biological target: Follistatin (Homo sapiens) (UniProt P19883); test: FST protein binding to printed compounds – biochemical, small-molecule microarray, 635/667 nm fluorescence, primary screen (AID 1132); conditions: 635 nm fluorescence, higher = more signal
Follistatin (Homo sapiens), sequence (P19883 whole entry, looked up): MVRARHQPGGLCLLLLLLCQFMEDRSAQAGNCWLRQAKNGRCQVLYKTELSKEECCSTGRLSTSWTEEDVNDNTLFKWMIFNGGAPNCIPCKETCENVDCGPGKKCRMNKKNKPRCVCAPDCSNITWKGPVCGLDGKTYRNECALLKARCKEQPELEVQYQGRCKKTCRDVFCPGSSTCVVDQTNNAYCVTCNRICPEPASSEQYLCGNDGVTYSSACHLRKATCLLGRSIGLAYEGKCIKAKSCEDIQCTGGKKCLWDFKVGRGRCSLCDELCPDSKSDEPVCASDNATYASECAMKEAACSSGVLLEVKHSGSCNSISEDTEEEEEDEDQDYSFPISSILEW

[6] = biological target: Fibroblast growth factor 2 (Homo sapiens) (UniProt P09038); test: basic fibroblast growth factor binding to printed compounds – biochemical, small-molecule microarray, 635/667 nm fluorescence, primary screen (AID 1133); conditions: FGF2, fluorescence 635/667, higher = more signal
Fibroblast growth factor 2 (Homo sapiens), sequence (P09038 whole entry, looked up): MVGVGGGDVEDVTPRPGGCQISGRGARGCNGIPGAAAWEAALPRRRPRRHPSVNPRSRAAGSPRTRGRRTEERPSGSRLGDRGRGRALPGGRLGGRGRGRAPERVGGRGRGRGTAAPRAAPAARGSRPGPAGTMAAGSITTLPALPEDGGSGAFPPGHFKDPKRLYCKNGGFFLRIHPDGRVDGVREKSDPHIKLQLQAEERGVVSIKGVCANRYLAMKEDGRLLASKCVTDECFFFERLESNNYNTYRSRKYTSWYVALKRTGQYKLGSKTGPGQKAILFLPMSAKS

[7] = JC-1 mitochondrial potential readout, lung cancer cells – cell-based, A549, JC-1 fluorescence, basal, 24 h, 100 nL, profiling panel (AID 1138); conditions: higher = more signal;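 also: A549 lung adenocarcinoma cells under basal conditions with no added stimulus; test concentration not given here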
Lefty1 = Lefty1 protein binding to printed compounds – biochemical, small-molecule microarray, 635/667 nm fluorescence, primary screen (AID 1139); conditions: fluorescence 635/667, higher = more signal
[8] = system: wheat germ agglutinin (Triticum aestivum), Alexa647-labelled; test: Alexa647-WGA lectin binding to printed small molecules – biochemical, small-molecule microarray, 635/667 nm fluorescence, artefact control for SMM control-protein annotation, profiling panel (AID 1140); conditions: WGA-A647 binding, 635 nm fluorescence, higher = more signal;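 also: score merges 667 nm feature emission with signal to noise over triplicate slides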
[9] = biological target: Luciferin 4-monooxygenase (Photinus pyralis) (UniProt P08659); test: inhibition of purified Photinus pyralis luciferase – biochemical, luminescence, purified enzyme, 2006 set, primary screen (AID 1141); conditions: purified firefly luciferase, SteadyGlo luminescence, 30 min; higher = more signal, called active from +8 up or from −8 down;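 also: cell-free assay with purified firefly luciferase at 100 ng per well in PBS; test concentration not given here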
Luciferin 4-monooxygenase (Photinus pyralis), sequence (P08659 whole entry, looked up): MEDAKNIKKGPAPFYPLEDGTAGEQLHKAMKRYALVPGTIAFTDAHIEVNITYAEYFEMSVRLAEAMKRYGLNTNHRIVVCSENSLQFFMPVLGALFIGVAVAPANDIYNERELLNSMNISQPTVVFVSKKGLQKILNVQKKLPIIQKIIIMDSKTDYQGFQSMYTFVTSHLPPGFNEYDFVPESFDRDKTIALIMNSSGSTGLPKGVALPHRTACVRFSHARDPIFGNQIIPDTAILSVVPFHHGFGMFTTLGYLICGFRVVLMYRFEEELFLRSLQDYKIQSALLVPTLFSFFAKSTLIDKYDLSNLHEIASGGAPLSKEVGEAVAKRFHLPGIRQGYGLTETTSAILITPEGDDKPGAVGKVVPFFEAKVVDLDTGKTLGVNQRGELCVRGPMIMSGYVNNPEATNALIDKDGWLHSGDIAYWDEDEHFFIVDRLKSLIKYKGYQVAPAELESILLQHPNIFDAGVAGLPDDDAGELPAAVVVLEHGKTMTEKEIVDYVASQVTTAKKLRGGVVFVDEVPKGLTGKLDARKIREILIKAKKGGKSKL

[10] = system: Wnt5a (protein binding on small-molecule microarray); test: small molecules binding Wnt5a protein – biophysical, small-molecule microarray, 635/667 nm fluorescence, primary screen (AID 1142); conditions: 635 nm fluorescence, higher = more signal;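 also: fluorescence read at 667 nm with signal to noise per printed feature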
[11] = ATP-based viability of Huh7 replicon cells – cell-based, CellTiter-Glo luminescence, basal, 48 h, cytotoxicity control for HCV replication inhibitor project, primary screen (AID 1143); conditions: higher = more signal, called active from +8 up or from −8 down;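 also: Huh7 hepatoma cells carrying a hepatitis C replication reporter with no stimulus; test concentration not given here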
[12] = Pseudomonas biofilm growth suppression – PAO1 strain, BacTiter-Glo luminescence, LB-PBS, primary screen (AID 1144); conditions: P. aeruginosa PAO1 biofilm, 12 h, higher = more signal
[13] = basal CRE-LacZ reporter activity in PC12 – cell-based, unstimulated, primary screen (AID 1145); conditions: no forskolin, luminescence, 4.5 h, higher = more signal, called active from +8 up or from −8 down
[14] = forskolin-driven CRE-LacZ activity in PC12 – cell-based, CRE-LacZ reporter, forskolin-stimulated, primary screen (AID 1146); conditions: luminescence, 4.5 h, higher = more signal, called active from +8 up or from −8 down;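 also: PC12 cells with 6xCRE LacZ reporter stimulated by forskolin 10 µM; beta-galactosidase reporter signal reflecting CREB driven transcription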
[15] = biological target: Streptavidin (Streptomyces avidinii) (UniProt P22629); test: compounds binding control protein streptavidin – biophysical, small-molecule microarray, 635/667 nm fluorescence, artefact control for SMM compound annotation, primary screen (AID 1147); conditions: higher = more signal;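 also: signal reflects streptavidin binding to arrayed compounds as a control protein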
Streptavidin (Streptomyces avidinii), sequence (P22629 whole entry, looked up): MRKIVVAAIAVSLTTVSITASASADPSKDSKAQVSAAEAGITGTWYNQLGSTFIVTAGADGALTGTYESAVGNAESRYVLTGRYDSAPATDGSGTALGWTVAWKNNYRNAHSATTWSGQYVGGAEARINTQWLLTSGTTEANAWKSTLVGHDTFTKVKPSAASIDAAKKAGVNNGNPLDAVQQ

[16] = probe aInhba binding on compound microarray – biochemical, small-molecule microarray, 635/667 nm fluorescence, primary screen (AID 1148); conditions: higher = more signal;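 also: score merges 667nm spot fluorescence with signal-to-noise for antibody binding to printed compounds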
Torsin-1A (Homo sapiens) [17] = biological target: Torsin-1A (Homo sapiens) (UniProt O14656); test: TOR1A wild-type binding on microarray – cell lysate, small-molecule microarray, lysate, 635/667 nm, primary screen (AID 1149); conditions: COS7 hTOR1A-WT lysate, 635 nm fluorescence, higher = more signal
Torsin-1A (Homo sapiens), sequence (O14656 whole entry, looked up): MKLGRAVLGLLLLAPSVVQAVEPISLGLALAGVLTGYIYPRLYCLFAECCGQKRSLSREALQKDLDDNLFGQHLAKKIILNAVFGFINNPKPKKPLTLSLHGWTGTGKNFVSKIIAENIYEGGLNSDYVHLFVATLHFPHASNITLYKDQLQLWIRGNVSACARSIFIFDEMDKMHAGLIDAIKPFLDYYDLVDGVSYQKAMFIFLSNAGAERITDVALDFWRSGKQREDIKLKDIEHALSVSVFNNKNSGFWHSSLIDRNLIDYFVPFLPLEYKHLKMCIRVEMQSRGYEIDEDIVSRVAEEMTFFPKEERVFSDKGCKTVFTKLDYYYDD

Torsin-1A (Homo sapiens) [18] = biological target: Torsin-1A (Homo sapiens) (UniProt O14656); test: torsin A mutant lysate binding on microarrays – cell lysate, small-molecule microarray, COS7 lysate, 635/667 nm fluorescence, primary screen (AID 1150); conditions: COS7 hTOR1A mutant lysate, 635 nm fluorescence, higher = more signal;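 also: score pools 667 nm emission and signal to noise measuring lysate protein binding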
[19] = system: Sonic hedgehog protein (Shh); test: Sonic hedgehog microarray binding compounds – biochemical, small-molecule microarray, 635/667 nm fluorescence, primary screen (AID 1151); conditions: 635 nm fluorescence, higher = more signal;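 also: Shh protein binding to compounds spotted on small-molecule microarray slides; score combines spot fluorescence intensity with signal-to-noise across triplicate slides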

SMILES | composite z-score [1] | composite z-score [2] | composite z-score [3] | composite z-score [4] | composite z-score [5] | composite z-score [6] | z-score [7] | composite z-score (Lefty1) | composite z-score [8] | z-score [9] | composite z-score [10] | z-score [11] | z-score [12] | z-score [13] | z-score [14] | composite z-score [15] | composite z-score [16] | composite z-score (Torsin-1A (Homo sapiens) [17]) | composite z-score (Torsin-1A (Homo sapiens) [18]) | composite z-score [19]
CC(C)(C)OC(=O)CC[C@]1(C(=O)O)COC(c2ccc(OCCCO)cc2)=N1 | 0.541 | -0.173 | -0.108 | 0.68 | -0.747 | -1.23 | 0.352 | -0.552 | 0.62 | -0.306 (inactive) | -0.0943 | 0.61 (inactive) | 0.178 (inactive) | 0.694 (inactive) | 0.506 (inactive) | 0.142 | -0.0589 | 0.676 | 1.08 | -2.07
Cc1ccc(S[C@]2(C(=O)NCCN3CCOCC3)CC(=O)N(C3Cc4ccccc4C3)[C@@H]2c2ccc(CO)cc2)cc1 | 1.22 | 0.0419 | 0.82 | -0.778 | -0.135 | -0.592 | 0.161 | -1.47 | -0.278 | 0.54 (inactive) | -0.2 | -0.73 (inactive) | -0.396 (inactive) | -0.152 (inactive) | 1.3 (inactive) | -0.994 | -0.125 | 0.0023 | 0.206 | -0.393
C[C@]12C(=O)N(CCCCCO)[C@@H]3C(=O)N(c4ccc(Cl)cc4)CC=CC31O[C@@H]1/C=C\CCCOC(=O)C12 (stereo not given in full) | -0.39 | -0.711 | -0.83 | -1.47 | -0.271 | -1.27 | 0.428 | -0.431 | -1.31 | -0.576 (inactive) | -0.937 | -0.297 (inactive) | 1.45 (inactive) | 0.203 (inactive) | -0.416 (inactive) | -1.19 | -0.179 | -2.76 | -1.63 | 0.0607
NCCCCCCNC(=O)[C@H]1C[C@H]2C(=O)N3CCC[C@H]3C(=O)N2[C@H]1c1ccc(O)cc1 | 2.79 | 0.609 | 1.1 | 0.437 | 1.36 | 1.66 | -0.712 | 0.918 | 0.752 | 0.24 (inactive) | 0.214 | -0.734 (inactive) | 0.131 (inactive) | 0.0084 (inactive) | -0.27 (inactive) | 0.0381 | 0.0047 | 0.624 | 0.553 | 1.86
COC(=O)[C@@]1(Cc2ccc(OC)cc2)[C@H]2c3cc(C(=O)N4CCCC4)n(CCF)c3C[C@H]2CN1C(=O)c1ccccc1 | 2.31 | 1.17 | 0.896 | 1.04 | 0.411 | -0.0251 | -1.32 | -0.3 | 1.06 | 1.49 (inactive) | 2.55 | -2.46 (inactive) | -0.129 (inactive) | 0.972 (inactive) | 0.325 (inactive) | 1.5 | 2.05 | -0.0089 | 0.619 | -0.801
COc1ccc(C#Cc2ccc3c(c2)[C@]2(C(=O)N3)[C@H](c3ccc(OCCO)cc3)N3[C@H](c4ccccc4)[C@H](c4ccccc4)OC(=O)[C@H]3[C@@H]2C(=O)N2CCN(c3ncccn3)CC2)cc1 | 0.197 | 0.816 | 0.0451 | 0.771 | 1.01 | 0.0495 | -1.38 | 0.305 | 0.776 | 0.713 (inactive) | 0.0992 | -3.47 (inactive) | -0.385 (inactive) | 0.0653 (inactive) | -0.239 (inactive) | 0.819 | -0.0521 | 0.433 | 0.374 | 0.666
COc1cc2c(cc1OC)CN(C(=O)[C@@H]1[C@H]3C(=O)O[C@H](c4ccccc4)[C@H](c4ccccc4)N3[C@H](c3ccc(O)cc3)[C@@]13C(=O)Nc1ccc(C#CCNC(N)=O)cc13)CC2 | 0.474 | 0.69 | 0.484 | 0.43 | 1.29 | 0.302 | -0.876 | 0.837 | 0.607 | 0.696 (inactive) | 0.147 | 0.311 (inactive) | 0.347 (inactive) | 0.182 (inactive) | 0.445 (inactive) | 0.239 | -0.101 | -0.0899 | -0.0351 | 0.946
C[C@H]1NC(=O)C([C@@H](C)OCc2ccccc2)NC(=O)[C@@]23C(=O)N[C@@H](Cc4ccccc4)C2[C@H](C)[C@@]2(C)O[C@H]2C3/C=C/CC/C=C/CNC1=O (stereo not given in full) | -0.342 | -0.413 | -0.305 | 0.42 | 0.607 | 0.588 | -0.198 | 0.331 | 0.384 | -0.749 (inactive) | -0.108 | -1.24 (inactive) | 1.27 (inactive) | 4.21 (inactive) | -1.16 (inactive) | -0.0311 | -0.122 | -0.0252 | 0.212 | 0.778
COC(=O)[C@@]1(Cc2ccc(OC)cc2)[C@H]2c3cc(C(=O)N4CCCC4)n(Cc4ccc(C)o4)c3C[C@H]2CN1C(=O)c1ccccc1 | 0.849 | 1.2 | -0.0727 | -0.369 | 1.09 | -0.648 | -3.11 | -0.211 | 0.26 | -22.4 (active) | 0.989 | -5.19 (inactive) | -0.101 (inactive) | -0.758 (inactive) | -2.15 (inactive) | 0.458 | 0.505 | -1.39 | 0.285 | -0.754
C=C[C@H](C)[C@H](OC(=O)Nc1ccc(SC)cc1)c1ccc(O)c2ccccc12 | 0.499 | -0.526 | 0.209 | -1.35 | 1.08 | 0.162 | -1.51 | 0.192 | -0.341 | -2.89 (inactive) | 0.081 | -4.25 (inactive) | -0.0275 (inactive) | 0.0172 (inactive) | 4.5 (inactive) | -0.635 | -0.154 | -0.252 | -0.0104 | 0.73
